Methyltransferases = Primary Screen for Target Class Profiling of Small Molecule Inhibitors of Methyltransferases; purified enzyme, MTase-Glo SAH luminescence; hits give low values; calls only at 40 µM; 25,000 tested, 3.9% active; AID 1745853, 2022; call rule not given here
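Each enzyme was assayed with SAM and its substrate. SAH formation detected by MTase-Glo luminescence; single-point 40 uM screen[…].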
Calls only; – = inactive; + = active, no number; ! = not confirmed by another sample. Shown is part of a subset that was picked to be rich in hits.

SMILES	Methyltransferases
Cc1ccc(C)c(Cn2nc3n(C)c(=O)c4ccc(C(=O)NCC(C)C)cc4n3c2=O)c1	–
Cc1cc2c(cc3n2CC(C)(C(=O)NC2CCCCCC2)N(CCc2ccc(Cl)cc2)C3=O)o1 (stereo not drawn)	–
COc1cc(/C=C/C(=O)O[C@H]2[C@H](O)[C@@H](CO)O[C@@]2(CO)O[C@H]2O[C@H](CO)[C@@H](O)[C@H](O)[C@H]2O)ccc1O	–
Cc1cccc(CN2C(=O)c3cc4ccccc4n3CC2(C)C(=O)NCCC(C)C)c1 (stereo not drawn)	–
CCc1cc(=O)n(CC(=O)Nc2ccccc2OC)c(N2CCOCC2)n1	–
CC1CCN(S(=O)(=O)c2ccc3c(ccn3CCC(=O)NCCc3ccccc3Cl)c2)CC1	–
Cc1[nH]c2ccccc2c1C(=O)Cn1nc2n(Cc3ccc(F)cc3)c(=O)c3ccccc3n2c1=O	–
Cn1c(=O)n(C)c2cc(S(=O)(=O)N(Cc3ccccc3)C(=O)c3ccco3)ccc21	–
CCC(C)C(=O)OC[C@H]1O[C@H](O[C@H]2O[C@H](CO)[C@@H](O)[C@H](O)[C@H]2O)[C@H](O)[C@@H](O)[C@@H]1O (stereo partly drawn)	–
COc1ccc(CNC(=O)C2(C)Cn3cnc(C(=O)Nc4cccc5c4CCCC5)c3C(=O)N2C2CC2)cc1 (stereo not drawn)	–
Cc1cccc(Cn2nc3n(CC(C)C)c(=O)c4ccc(C(=O)NC5CCCCC5)cc4n3c2=O)c1	–
CC1(C(=O)NC2CCCC2)Cn2c(ccc2-c2ccco2)C(=O)N1Cc1ccc(F)cc1 (stereo not drawn)	–
COCCCNC(=O)c1cc2n(n1)CC(C)(C(=O)NCc1ccccc1)N(C)C2=O (stereo not drawn)	–
C[C@@H]1O[C@@H](O[C@H]2[C@H](OC(=O)[C@]34CCC(C)(C)C[C@H]3C3=CCC5[C@@]6(C)C[C@H](O)[C@H](O[C@@H]7O[C@H](CO)[C@@H](O)[C@H](O)[C@H]7O)[C@@](C)(CO)C6[C@H](O)C[C@@]5(C)[C@]3(C)CC4)OC[C@H](O)[C@@H]2O)[C@H](O)[C@H](O)[C@H]1O[C@@H]1OC[C@@H](O)[C@H](O[C@@H]2OC[C@](O)(CO)[C@H]2O)[C@H]1O (stereo partly drawn)	–
CCC(C)NC(=O)c1ccc2c(=O)n(C)c3nnc(SCc4cccc(Cl)c4)n3c2c1 (stereo not drawn)	–
Cc1cccc(Cn2nc3n(CCCOC(C)C)c(=O)c4ccccc4n3c2=O)c1	–
CC1(C)CC(=O)c2c(C(F)(F)F)nn(-c3ccc(C(N)=O)c(NC4CCC(OC(=O)CN)CC4)c3)c2C1 (stereo not drawn)	+!
COc1cc(/C=C/C(=O)O[C@H]2[C@H](O)[C@@H](CO)O[C@@]2(CO)O[C@H]2O[C@H](CO)[C@@H](O)[C@H](O)[C@H]2O)cc(OC)c1O	–
Cc1cc(C(C#N)c2ccc(Cl)cc2)c(Cl)cc1NC(=O)c1cc(I)cc(I)c1O (stereo not drawn)	+
COc1cccc(NC(=O)C2(C)CCc3cnc(NCc4ccccc4)nc32)c1 (stereo not drawn)	–
COC(=O)c1ccc2nc(C[C@@H]3C[C@@H](C(C)C)[C@H](CNC(=O)c4cccnc4)C=C3C)[nH]c2c1	–
CC1=C2CC3C(CCC3(C)O)C(C)(O)CC2OC1=O (stereo not drawn)	+
Nc1nc(Nc2ccc3c(c2)CCC(N2CCCC2)CC3)nn1-c1cc2c(nn1)-c1ccccc1CCC2 (stereo not drawn)	+
COCCn1nnc2cc(S(=O)(=O)N(C)CC(=O)N3CCOCC3)ccc21	–
CC(C)=CCC(O)/C(C)=C/CO[C@@H]1O[C@H](CO)[C@@H](O)[C@H](O)[C@H]1O (stereo partly drawn)	+
SMILES	Methyltransferases
COc1ccc(CN2C(=O)c3ccc(-c4ccco4)n3CC2(C)C(=O)NC2CCCCCCC2)cc1 (stereo not drawn)	–
CCCn1c(=O)c2ccc(C(=O)NCC(C)C)cc2n2c(=O)n(CC(=O)N(C)c3ccc(F)cc3)nc12	–
COc1cccc(CNC(=O)c2ccc3c(=O)nc4c(-c5cccc(C)c5)n[nH]n4c3c2)c1	–
Cc1ccc(Cn2c(=O)c3ccccc3n3c(SCC(=O)Nc4cccc(Cl)c4)nnc23)cc1	–
COCCNC(=O)C1(C)Cn2nc(-c3ccccc3)cc2C(=O)N1c1ccc(F)cc1C (stereo not drawn)	–
CCCN1C(=O)c2c(C(=O)NCc3ccc(F)cc3)ncn2CC1(C)C(=O)NCc1ccc(C)cc1 (stereo not drawn)	–
CCn1c2ccccc2c2cc(Nc3ccnc(NCCCN4CCOCC4)n3)ccc21	+
CCCn1c(=O)c2ccccc2n2c(=O)n(CC(=O)Nc3cc(F)ccc3F)nc12	–
CCCn1c(=O)c2ccc(C(=O)NCC(C)C)cc2n2c(=O)n(CC(=O)Nc3cccc(C)c3)nc12	–
O=c1nc2c(-c3ccccc3Cl)n[nH]n2c2ccc(Cl)cc12	–
